Outcome and Potency data for 19 compounds are collected here from PubChem BioAssay AID493209 (National Center for Advancing Translational Sciences (NCATS), 2011).

Activity calls are given as the source filed them.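 The calls were made as follows: active = compounds that raised 12-lipoxygenase product formation in the cuvette follow-up test, with a fitted potency; inactive = the rest, inconclusive results apart.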

Polyunsaturated fatty acid lipoxygenase ALOX12 (Homo sapiens), sequence (P18054 whole entry, looked up): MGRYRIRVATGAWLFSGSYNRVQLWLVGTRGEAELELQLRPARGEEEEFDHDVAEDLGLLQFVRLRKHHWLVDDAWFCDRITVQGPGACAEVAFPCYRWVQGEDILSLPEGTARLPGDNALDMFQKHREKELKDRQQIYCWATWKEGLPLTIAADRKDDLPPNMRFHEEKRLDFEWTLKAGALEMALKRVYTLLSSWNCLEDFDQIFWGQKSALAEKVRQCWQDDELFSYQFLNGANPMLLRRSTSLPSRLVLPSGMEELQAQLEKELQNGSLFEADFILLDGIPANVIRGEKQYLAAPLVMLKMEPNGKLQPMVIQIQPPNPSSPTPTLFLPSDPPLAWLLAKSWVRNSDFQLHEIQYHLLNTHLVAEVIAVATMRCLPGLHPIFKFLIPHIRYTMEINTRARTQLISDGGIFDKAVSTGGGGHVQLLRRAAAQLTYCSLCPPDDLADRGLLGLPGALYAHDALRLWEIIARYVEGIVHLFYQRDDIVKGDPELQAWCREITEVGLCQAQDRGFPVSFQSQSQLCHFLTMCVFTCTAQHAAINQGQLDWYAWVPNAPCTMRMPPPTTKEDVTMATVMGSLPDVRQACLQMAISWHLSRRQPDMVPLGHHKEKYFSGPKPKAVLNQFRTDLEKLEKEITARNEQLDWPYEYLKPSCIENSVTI

The target of the experiment is Polyunsaturated fatty acid lipoxygenase ALOX12 (Homo sapiens) (UniProt P18054). Nature of the experiment: Activators of 12-hLO (12-human lipoxygenase): 12hLO Cuvette-Based Hit Validation Assay of Followup Compounds. The conditions noted are these: purified 12-hLO, cuvette UV 234 nm product formation. How it is done:
The enzyme activity of 12-hLO was determined by a direct measurement of product formation by monitoring the absorbance at 234 nm in a 2 mL cuvette. IC50 values of inhibitors were obtained by measuring the enzymatic rate at a variety of concentrations (Carroll et al, Segraves et al). This assay was used to validate active or inconclusive putative activators identified in the primary screen (see related BioAssay AIDs). Assay Provider: Holman, T.R., University of California, Santa Cruz Screening Center PI: Austin, Christopher P. Screening Center: NIH Chemical Genomics Center
For control experiments, 2 mL of substrate buffer (10 uM arachidonic acid / 25 mM HEPES / 0.01% (v/v) Triton X-100, pH 8.0) was aliquoted in a cuvette with a magnetic stir bar. After equilibrium was ensured, an aliquot of inhibitor solvent was added (DMSO), and equilibrium was once again assured. The reaction was started by adding enzyme to the cuvette and the reaction was followed until completed. The inhibition experiments were performed as above, except the actual inhibitory compound was added instead of vehicle. To achieve an IC50, typically 5 concentrations of the inhibitor were studied. If the inhibitor concentration was constant, then five different reaction volumes were used. Step \ Parameter \ Value \ Description 1; UV-Vis; 234 nm; Equilibration 2; Reagent; 2 mL; Substrate buffer 3; UV-Vis; 234 nm; Equilibration 4; Reagent; varies; Compound 5; UV-Vis; 234 nm; Equilibration 6; Reagent; 50-200 nM; Enzyme 12-hLO 7; UV-Vis; 234 nm; Enzymatic reaction Step \ Notes 1; Blank cuvette to air. 2; 10 uM AA, 25 mM HEPES, 0.01% Triton X-100, pH 8. 3; No change in absorbance ensured. 4; Compound vehicle or compound in various concentrations depending on potency. 5; No change in absorbance ensured. 6; Enzyme concentration to achieve reaction rate between 0.02 and 0.04 AU/s. 7; Enzymatic reaction visualized until completion.
As for `CCOC(=O)Cc1cc(=O)n(-c2nc3ccccc3s2)[nH]1`, the result was inactive. Consider `Cc1cc(C)c2cc(CN(Cc3nnnn3C3CCCCC3)CC3CCCO3)c(=O)[nH]c2c1` (centres undefined), for which the compound was called inactive. Take `Oc1ccccc1-c1cc(-c2ccc3c(c2)OCCO3)n[nH]1`: the compound was called inactive.

For `CCc1ccc(S(=O)(=O)/N=C2/C=C(Sc3ncn[nH]3)C(=O)c3ccccc32)cc1`, the compound was called inactive. `CC1=NN(c2ccc(Cl)cc2)C(=O)C1C(c1ccccc1O)c1c(C)[nH]n(-c2ccc(Cl)cc2)c1=O` (centres undefined): the compound was called inactive. Still for that read-out and setting: next, `CC(Oc1ccc(Cl)cc1Cl)C(=O)NC1=NN(c2ccccc2)C(=O)C1` (centres undefined): “inactive”; `Cc1oc2c(O)c(O)ccc2c(=O)c1-c1cnn(-c2ccccc2)c1`: “inactive”; `CC(Oc1ccc(Cl)cc1Cl)C(=O)Nc1ccc(S(=O)(=O)Nc2cnc3ccccc3n2)cc1` (centres undefined): “inactive”. `CCOc1ccc(-c2[nH]ncc2Oc2cccc(OC)c2)c(O)c1`: the outcome was inactive. The same measure, in the same setting: next, `CCc1cc(-c2[nH]ncc2-c2ccc3c(c2)OCO3)c(O)cc1O`: “inactive”; `COc1cccc(-c2cnc(NCc3cc(Cl)ccc3O)n2C)c1`: “inactive”; `CSCCC(NC(=O)c1ccc(Cl)cc1)C(=O)OCC(=O)Nc1ccc(C#N)cc1` (centres undefined): “inactive”. Turning to `Oc1ccc(-c2nc(-c3ccc(O)c(O)c3)cs2)cc1`, the compound was called inactive. Still for that read-out and setting: in the case of `O=S(=O)(Nc1ccc(O)c(Sc2nc3ccccc3s2)c1)c1ccc(Cl)cc1` it was “inactive”.

On to `COc1ccc(C(=O)Nc2cc(C(=O)c3ccccc3)c(C)oc2=O)cc1`, for which the Potency was 61.6 µM (active). With `O=C(Nc1nnc(-c2ccccn2)o1)c1ccc(Br)cc1`, the result was inactive. On the same count and under the same terms, next, `CN(C)c1nccc(N(Cc2ccccc2)Cc2ccccc2)c1C#N`: “inactive”; `CCCOC(=O)c1ccc(Oc2cn[nH]c2-c2ccc(OC)cc2O)cc1`: “inactive”. Turning to `Cc1ccc(C(=O)/C=C/c2c[nH]c3ccccc23)cc1`, the call was inactive.
